NPSR antag: neuropeptide S receptor (human) antagonism, cAMP; 220,000 tested, 1% active; Potency, µM (highest dose often 38.3 µM), for inactives: at the top dose activity change, negative = inhibition, usual class: inhibitors; AID 1461; CHO-NPSR cells, cAMP TR-FRET, antagonist mode; note: potency is the fitted concentration of half-maximal effect; % is set by controls: 0 for no effect and ±100 for the full control effect; nearly all actives have a fitted effect of over 50% in size
mIDH1 inhibitor: human IDH1 R132H inhibition | O75874 | IDH1-R132H enzyme, NADPH consumption, diaphorase/resazurin fluorescence | Potency, µM (series often up to 76.6 µM), for inactives: at the highest dose activity change, negative = inhibition, usual class: inhibitors | 390,000 tested, 0.093% active | AID 602179; note: potency is the fitted concentration of half-maximal effect; % is set by controls: 0 for no effect and ±100 for the full control effect; nearly all actives have a fitted effect of over 65% in size
Target sequence (O75874 whole entry R132H, stated change not applied): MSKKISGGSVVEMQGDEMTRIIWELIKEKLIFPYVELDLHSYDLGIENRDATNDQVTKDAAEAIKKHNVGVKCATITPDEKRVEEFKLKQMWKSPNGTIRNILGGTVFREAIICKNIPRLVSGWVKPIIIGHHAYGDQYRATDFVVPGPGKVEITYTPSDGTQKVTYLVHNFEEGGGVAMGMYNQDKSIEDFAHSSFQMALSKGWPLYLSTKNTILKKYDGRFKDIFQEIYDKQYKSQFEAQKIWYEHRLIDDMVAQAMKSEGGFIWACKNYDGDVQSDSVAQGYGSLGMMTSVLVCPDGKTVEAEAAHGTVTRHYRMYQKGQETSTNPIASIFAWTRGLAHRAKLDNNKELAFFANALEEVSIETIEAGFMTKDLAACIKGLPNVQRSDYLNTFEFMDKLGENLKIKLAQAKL
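IDH1-R132H (0.5 ug/mL) preincubated 30 min with compound, then NADPH (0.016 mM) and alpha-KG (2 mM) added; 80 min at RT, pH 7.5. Remaining NADPH coupled via diaphorase/resazurin to fluorescence (540/590 nm); concentration-response curves normalized to no-enzyme control.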
HTT ATP protect: Huntington cell model cytoprotection by ATP luminescence; PC12 HTT-Q103 induced, cytoprotection, ATP luminescence, 40 h; Potency, µM (titrated, usually from 56.4 µM), inactives show cytoprotection (ATP increase), hits mostly activators; 230,000 tested, 0.14% active; note: potency is the fitted concentration of half-maximal effect; % of control where 0% means no effect; nearly all actives have a fitted effect of over 45% in size
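ATP quantification (ATPlite) reports survival of PC12 cells in which tebufenozide, 100 nM final, switches on Htt exon 1 with 103 glutamines linked to GFP; compounds are titrated.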
HTT aggregate: inhibitors of mutant huntingtin aggregate formation in PC12 cells. PC12 HttQ103-GFP aggregates, Acumen cytometry, 40 h. Potency, µM (top dose mostly 46.1 µM), inactives show at the highest dose activity change, negative = inhibition, usual class: inhibitors. 220,000 tested, 1.1% active. AID 1688; note: potency is the fitted concentration of half-maximal effect; % is set by controls: 0 for no effect and ±100 for the full control effect; nearly all actives have a fitted effect of over 60% in size
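Compounds (qHTS titration) were added to PC12 cells expressing an ecdysone-driven HTT exon 1 Q103–GFP fusion after induction with 100 nM tebufenozide. Aggregate formation was measured as GFP objects in cell lysates.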
AT treatment: candidate therapy for ataxia-telangiectasia; AID 485349; F2112 A-T fibroblasts, KAP-1 phosphorylation AlphaLISA; neocarzinostatin DNA damage 30 min before lysis; 320,000 tested, 0.19% active; Potency, µM (series often up to 57.5 µM), for the others: at the top dose activation, actives largely listed as activators; note: potency is the fitted concentration of half-maximal effect; % of control where 0% means no effect; nearly all actives have a fitted effect of over 45% in size
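hTERT-immortalized A-T patient fibroblasts (F2112), 500 cells/well in OPTI-MEM, 1% FBS, got compounds for 60 min, then NCS for 30 min at 37C. Lysates were then assayed for phospho-KAP-1 by AlphaLISA (anti-pKAP1 donor, anti-KAP1 acceptor beads), 6 hr at 25C.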
IDH1 autofl: interferes with resorufin fluorescence in IDH1 counter-screen; shares compounds with mIDH1 inhibitor; Resorufin detection reagent fluorescence interference, cell-free; inhibition of signal, % at 51.2 µM; 750 tested, under 10 active;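 note: 0% = wells with normal resorufin and full inhibition = wells lacking resorufin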
IDH1 WT: selectivity of mutant IDH1 inhibitors: human wild-type IDH1; shares compounds with mIDH1 inhibitor; WT IDH1 enzyme, NADPH diaphorase/resazurin fluorescence; Potency, µM (highest dose often 115 µM), for inactives: at the highest dose activity change, negative = inhibition, actives largely listed as inhibitors; 750 tested, 9% active; AID 623995;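 note: potency is the fitted concentration of half-maximal effect; 0% = full WT IDH1 enzyme control and full inhibition = no enzyme wells; nearly all actives have a fitted effect of over 55% in size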
Target sequence (O75874 whole entry, looked up): as the sequence (O75874 whole entry R132H, stated change not applied) above, with H132R counted along it
IDH1 R132H conf: mutant IDH1 (human) inhibition, confirmed. IDH1 R132H enzyme, NADPH diaphorase/resazurin fluorescence. shares compounds with mIDH1 inhibitor. Potency, µM (top dose mostly 76.6 µM), for the others: at the highest dose activity change, negative = inhibition, actives largely listed as inhibitors. 750 tested, 83% active; note: potency is the fitted concentration of half-maximal effect; nearly all actives have a fitted effect of over 50% in size
* = called active by the depositor; ? = inconclusive; . = no result shown; [ ] = dose if it differs, or a comment. Hits are enriched below; roughly 1.1% of the tested compounds scored in any of these assays. Calls come from the whole dose curve; as a rule, active = well fitted curve in the direction sought with a large enough effect; inconclusive = small, poorly fitted or top-dose-only effect, or another doubt; inactive = no such curve, though single readings can be large; an effect the other way counts as inactive or inconclusive.

SMILES	NPSR antag	mIDH1 inhibitor	HTT ATP protect	HTT aggregate	AT treatment	IDH1 autofl	IDH1 WT	IDH1 R132H conf
CC(C)C[C@H]1CN([C@@H](Cc2ccc(O)cc2)CN2CCC[C@@H]2CN2C(=O)C(=O)NC[C@@H]2Cc2ccccc2)C(=O)C(=O)N1CC1CCCCC1	.	45µM*	.	.	.	-4	-3%	14µM*
CCOc1cc(/C=C(\C#N)C(=O)Nc2cccc(C(=O)O)c2)cc(Br)c1OC(=O)c1ccc(OC)cc1	.	52µM*	.	.	-13%	8	71µM*	32µM*
C=C1CC2C(CCC3(C)C2CCC3(O)C(C)=O)C2(C)CCC(=O)C=C12 (configuration not stated)	.	22µM*	.	.	-13%	2	35µM*	11µM*
O=c1[nH]ncc2ccccc12	.	.	-48%	.	.	.	.	.
COCCn1c(-c2ccc(Br)cc2)csc1=Nc1cccnc1	?	14%	2%[10 µM]	?	-19%	.	.	.
CC(C)C[C@H](NC(=O)c1[nH]cnc1C(=O)N[C@@H](C)c1ccccc1)C(=O)OC(C)(C)C	?	18µM*	-9%[10 µM]	3%[9.22 µM]	-7%	7	-14%	20µM*
COc1ccc(S(=O)(=O)Nc2ccc(S(=O)(=O)Nc3ccc(F)cc3)cc2)cc1C	-36%	?	4%[10 µM]	-24%	-7%	-2	3%	40µM*
COc1ccc(C2C(C#N)=C(SCC(=O)Nc3ccc(C)cc3)NC3=C2C(=O)CC(C)(C)C3)cc1 (configuration not stated)	-8%[46.1 µM]	13µM*	-43%	11µM*	-8%	-4	8%	7.1µM*
Cc1cc(NC(=O)c2ccccc2NS(=O)(=O)c2c(C)c(C)cc(C)c2C)no1	-12%[46.1 µM]	-1%	-20%	-7%	.	.	.	.
CC(=O)N1CCCc2ccc(NC(=O)c3ccc(C(F)(F)F)cc3)cc21	.	-1%	.	.	.	.	.	.
COc1ccc(-c2nn3c(-c4ccccc4C)nnc3c3ccccc23)cc1	.	?	.	.	.	-2	2%	22µM*
CC1CN(C(=O)c2ccc(NS(=O)(=O)c3ccc(C(C)(C)C)cc3)cc2)CC(C)O1 (configuration not stated)	.	?	.	.	-4%	-9	7%	35µM*
CC(=O)N1CCc2c(sc3c2c(=O)n(-c2ccccc2)c(=O)n3Cc2cccc(C(F)(F)F)c2)C1	.	22µM*	.	.	.	-12	7.9µM*	11µM*
CCC(=O)c1cc2c(C)cc(=O)oc2c(C)c1OC	-4%[46.1 µM]	10%	-3%[10 µM]	-33%	0%	.	.	.
COc1ccc(S(=O)(=O)NCC(c2ccco2)S(=O)(=O)c2cccs2)cc1F (configuration not stated)	.	0%	.	.	.	.	.	.
C=CCn1cc(C(=O)NCc2ccco2)c(=O)c2cc(S(=O)(=O)N3CCCCCC3)ccc21	?	?	-14%	7%	-2%	2	13%	16µM*
CC(C)CNc1nnnc2c1sc1nc(N3CCOCC3)c3c(c12)CC(C)(C)SC3	?	?	-80%	-11%	-8%	10	?	?
CCCCOc1ccc(/C=N/NC(=S)Nc2cccc(C)c2C)cc1	-28%[46.1 µM]	?	17%	-10%	2%	2	-1%	11µM*
COc1cc(C2c3c(-c4ccc(C)cc4)n[nH]c3C(=O)N2c2ccc(F)cc2)ccc1O (configuration not stated)	.	?	.	.	.	-2	-6%	25µM*
CCOc1cc(/C=C2/C(=O)ON=C2C)ccc1OCc1ccccc1F	16µM*	21µM*	-19%	12%	8%	2	?	28µM*
CCn1cc(C(=O)NCc2ccco2)c(=O)c2cc(S(=O)(=O)N3CC(C)CC(C)C3)ccc21 (configuration not stated)	-11%[46.1 µM]	5.2µM*	-121%[0.074 µM]	-25%	1%	0	6%	2.5µM*
NC(N)=N/N=C\c1ccc(O)c(C(=O)O)c1	.	.	1%[10 µM]	.	.	.	.	.
FC(F)(F)c1cc(CO[C@@H]2CCCN[C@H]2c2ccccc2)cc(C(F)(F)F)c1	.	.	-22%[1.9 µM]	.	.	.	.	.
Cc1ccc(N2C(=O)c3n[nH]c(C)c3C2c2ccc(C(C)C)cc2)cc1 (configuration not stated)	.	?	.	.	.	-11	-16%	28µM*
Cc1ccc(NC(=O)CN2C(=O)COc3ccc(S(=O)(=O)N4CCCCCC4)cc32)cc1Cl	.	?	.	.	.	-8	0%	14µM*
SMILES	NPSR antag	mIDH1 inhibitor	HTT ATP protect	HTT aggregate	AT treatment	IDH1 autofl	IDH1 WT	IDH1 R132H conf
O=C(O)CCn1c(=O)n(CCC(=O)O)c(=O)n(CCC(=O)O)c1=O	-11%	?	16%[10 µM]	19%[9.22 µM]	3%[11.5 µM]	3	5%	-4%
C[n+]1cn(CC(O)COCc2ccccc2)c2ccccc21 (configuration not stated)	7%[46.1 µM]	3%	0%	2%	9%	.	.	.
C[C@@H]1C(=O)N(C)C(=O)c2nc[nH]c21	.	.	-8%[1.9 µM]	.	.	.	.	.
COc1ccc2[nH]c3c(N4CCc5ccccc5C4)ncnc3c2c1	?	2%	-63%[10 µM]	-12%[9.22 µM]	-5%	.	.	.
CC(C)c1ccc(Nc2ncnc3c2nc2n3CCCC2)cc1	.	-14%	.	.	.	.	.	.
CC(C)(C)c1cc(CP(=O)(c2ccccc2)c2ccccc2)cc(C(C)(C)C)c1O	.	?	.	.	13%	-1	-3%	28µM*

Compound activity: PubChem, National Center for Advancing Translational Sciences (NCATS)
